In PubChem BioAssay AID1159580 (chemical genetic matrix, 2015):
The campaign covered roughly 5,500 compounds. About 2,000 (36%) were called active. Not shown: some 18% with an inconclusive outcome. Cut-off read from the data, not from the text of the source: active = normalized growth mostly below about 0.91 (no sharp cut-off); inconclusive = no clear call, values can overlap the other calls; inactive = mostly above about 0.92. This is one part of the list.

Experiment: chemical genetic growth profiling, strain panel (AID 1159580);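 note: tested at 20 µM; growth read once vehicle control cultures reached saturation at 30 °C; 1 = growth at the plate median or of vehicle wells; lower values mean less growth of the strain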
Details: S. cerevisiae deletion strains, growth OD
[1] = locus YAL040C, strain CLN3, stronger effect = lower value
[2] = locus YCL061C, strain MRC1 (second series), stronger effect = lower value
[3] = locus YER002W, strain NOP16, stronger effect = lower value
[4] = locus YMR263W, strain SAP30, stronger effect = lower value
[5] = locus YNL153C, strain GIM3, stronger effect = lower value
[6] = locus YNL175C, strain NOP13, stronger effect = lower value
[7] = locus YNL197C, strain WHI3, stronger effect = lower value
[8] = locus YNL224C, strain SQS1, stronger effect = lower value
[9] = locus YNL322C, strain KRE1, stronger effect = lower value
[10] = locus YOR083W, strain WHI5 (second series), stronger effect = lower value
[11] = locus YPL055C, strain LGE1, stronger effect = lower value
[12] = locus YPL241C, strain CIN2, stronger effect = lower value
[13] = locus YAR019C, strain CDC15, stronger effect = lower value
[14] = locus YBL105C, strain PKC1, stronger effect = lower value
[15] = locus YBR135W, strain CKS1, stronger effect = lower value
[16] = locus YBR136W, strain MEC1, stronger effect = lower value
[17] = locus YBR160W, strain CDC28, stronger effect = lower value
[18] = locus YDL017W, strain CDC7, stronger effect = lower value
[19] = locus YDL028C, strain MPS1, stronger effect = lower value
[20] = locus YDL101C, strain DUN1, stronger effect = lower value
[21] = locus YDL108W, strain KIN28, stronger effect = lower value
[22] = locus YDL132W, strain cdc53, stronger effect = lower value
[23] = locus YDL214C, strain PRR2, stronger effect = lower value
[24] = locus YDR052C, strain DBF4, stronger effect = lower value
[25] = locus YDR054C, strain cdc34, stronger effect = lower value
[26] = locus YDR226W, strain ADK1, stronger effect = lower value
[27] = locus YDR477W, strain SNF1, stronger effect = lower value
[28] = locus YER123W, strain YCK3, stronger effect = lower value
[29] = locus YER133W, strain GLC7, stronger effect = lower value
[30] = locus YFL009W, strain cdc4, stronger effect = lower value
[31] = locus YFL029C, strain CAK1, stronger effect = lower value
[32] = locus YFR003C, strain YPI1, stronger effect = lower value
[33] = locus YFR019W, strain FAB1, stronger effect = lower value
[34] = locus YFR028C, strain CDC14, stronger effect = lower value
[35] = locus YGR040W, strain KSS1, stronger effect = lower value
[36] = locus YGR052W, strain FMP48, stronger effect = lower value
[37] = locus YGR092W, strain DBF2, stronger effect = lower value
[38] = locus YHR030C, strain SLT2, stronger effect = lower value
[39] = locus YHR079C, strain IRE1, stronger effect = lower value
[40] = locus YHR082C, strain KSP1, stronger effect = lower value
[41] = locus YHR205W, strain SCH9, stronger effect = lower value
[42] = locus YIL147C, strain SLN1, stronger effect = lower value
[43] = locus YJL095W, strain BCK1, stronger effect = lower value
[44] = locus YJL128C, strain PBS2, stronger effect = lower value
[45] = locus YJL157C, strain FAR1, stronger effect = lower value
[46] = locus YJR016C, strain ILV3, stronger effect = lower value
[47] = locus YJR066W, strain TOR1 (second series), stronger effect = lower value
[48] = locus YJR066W, strain TOR1, stronger effect = lower value
[49] = locus YKL048C, strain ELM1, stronger effect = lower value
[50] = locus YKL067W, strain YNK1, stronger effect = lower value
[51] = locus YKL101W, strain HSL1, stronger effect = lower value
[52] = locus YKL193C, strain SDS22, stronger effect = lower value
[53] = locus YKL203C, strain TOR2, stronger effect = lower value
[54] = locus YLR113W, strain HOG1, stronger effect = lower value
[55] = locus YLR133W, strain CKI1, stronger effect = lower value
[56] = locus YLR403W, strain SFP1, stronger effect = lower value
[57] = locus YML070W, strain DAK1, stronger effect = lower value
[58] = locus YMR001C, strain CDC5, stronger effect = lower value
[59] = locus YMR205C, strain PFK2 (second series), stronger effect = lower value
[60] = locus YMR277W, strain FCP1, stronger effect = lower value
[61] = locus YNL006W, strain LST8, stronger effect = lower value
[62] = locus YNL020C, strain ARK1, stronger effect = lower value
[63] = locus YNL161W, strain CBK1, stronger effect = lower value
[64] = locus YNL183C, strain NPR1, stronger effect = lower value
[65] = locus YNL207W, strain RIO2, stronger effect = lower value
[66] = locus YNL222W, strain SSU72, stronger effect = lower value
[67] = locus YNL307C, strain MCK1 (second series), stronger effect = lower value
[68] = locus YOL078W, strain AVO1, stronger effect = lower value
[69] = locus YOL136C, strain PFK27, stronger effect = lower value
[70] = locus YOR061W, strain CKA2, stronger effect = lower value
[71] = locus YOR119C, strain RIO1, stronger effect = lower value
[72] = locus YOR231W, strain MKK1, stronger effect = lower value
[73] = locus YOR329C, strain SCD5, stronger effect = lower value
[74] = locus YPL031C, strain PHO85, stronger effect = lower value
[75] = locus YPL153C, strain RAD53, stronger effect = lower value
[76] = locus YPL204W, strain HRR25, stronger effect = lower value
[77] = locus YPL209C, strain IPL1, stronger effect = lower value
[78] = locus YPL256C, strain CLN2, stronger effect = lower value
[79] = locus YPR025C, strain CCL1, stronger effect = lower value
[80] = locus YPR106W, strain ISR1, stronger effect = lower value
[81] = locus YPR111W, strain DBF20, stronger effect = lower value
[82] = strain NNK1, stronger effect = lower value
[83] = strain TSCII, stronger effect = lower value
[84] = locus YAL013W, strain DEP1, stronger effect = lower value
[85] = locus YDR363W, strain ESC2, stronger effect = lower value
[86] = locus YGR078C, strain PAC10, stronger effect = lower value
[87] = locus YMR307W, strain GAS1, stronger effect = lower value

Measured: normalized growth

C#CC(N)CCC(=O)O (stereo not given)
inactive: [1] 1.02 | [2] 1.01 | [3] 1.01 | locus YGR229C, strain SMI1, stronger effect = lower value 1.01 | [4] 1.01 | [5] 1 | [6] 1.02 | [7] 1.02 | [8] 1 | [9] 1.01 | [10] 0.988 | [11] 0.989 | [12] 1.01

S=C(NNc1ccccc1)Nc1cc(Cl)ccc1Cl
inactive: [13] 0.963 | [14] 0.958 | [15] 0.96 | [16] 0.962 | [17] 0.963 | [18] 0.962 | [19] 0.97 | [20] 0.963 | [21] 0.974 | [22] 0.959 | [23] 0.953 | [24] 0.966 | [25] 0.939 | [26] 0.985 | [27] 0.945 | [28] 0.921 | [29] 0.958 | [30] 0.974 | [31] 0.95 | [32] 0.961 | [33] 1 | [34] 0.965 | [35] 0.94 | [36] 1.02 | [37] 0.726 | [38] 0.853 | [39] 0.909 | [40] 0.935 | [41] 0.938 | [42] 0.965 | [43] 0.918 | [44] 0.967 | [45] 0.947 | [46] 0.961 | [47] 0.934 | [48] 0.894 | [49] 0.951 | [50] 0.976 | [51] 0.957 | [52] 0.955 | [53] 1 | [54] 0.874 | [55] 0.955 | [56] 0.936 | [57] 0.948 | [58] 0.959 | [59] 0.98 | [60] 0.957 | [61] 0.971 | [62] 0.964 | [63] 0.956 | [64] 0.957 | [65] 0.946 | [66] 0.957 | [67] 0.914 | [68] 0.958 | [69] 0.953 | [70] 0.909 | [71] 0.958 | [72] 0.928 | [73] 0.952 | [74] 0.925 | [75] 0.922 | [76] 0.938 | [77] 0.964 | [78] 0.893 | [79] 0.96 | [80] 0.964 | [81] 0.973 | [82] 0.964 | [83] 0.957

S=C(Nc1cc(Cl)c(Cl)cc1Cl)Nc1ccccc1Br
inactive: [13] 0.958 | [14] 0.969 | [15] 0.964 | [16] 0.953 | [17] 0.961 | [18] 0.963 | [19] 0.953 | [20] 0.977 | [21] 0.958 | [22] 0.96 | [23] 0.884 | [24] 0.97 | [25] 0.969 | [26] 0.947 | [27] 0.875 | [28] 0.833 | [29] 0.87 | [30] 0.963 | [31] 0.949 | [32] 0.969 | [33] 0.899 | [34] 0.943 | [35] 0.861 | [36] 0.848 | [37] 0.77 | [39] 0.82 | [40] 0.822 | [41] 0.812 | [42] 0.939 | [43] 0.796 | [44] 0.927 | [45] 0.898 | [46] 0.961 | [47] 0.848 | [48] 0.786 | [49] 0.911 | [50] 0.892 | [51] 0.842 | [52] 0.96 | [53] 0.913 | [55] 0.861 | [56] 0.754 | [57] 0.86 | [58] 0.957 | [59] 0.873 | [60] 0.959 | [61] 0.984 | [62] 0.844 | [63] 0.977 | [64] 0.791 | [65] 0.962 | [66] 0.97 | [67] 0.839 | [68] 0.962 | [69] 0.854 | [70] 0.749 | [71] 0.869 | [72] 0.846 | [73] 0.975 | [74] 0.873 | [75] 0.837 | [76] 0.848 | [77] 0.966 | [79] 0.966 | [80] 0.942 | [81] 0.935 | [82] 0.961 | [83] 0.953
active: [38] 0.67 | [54] 0.828 | [78] 0.809

NC(CCCP(=O)(O)O)C(=O)O (stereo not given)
inactive: [84] 0.993 | [1] 1.01 | [2] 1 | [85] 1.09 | [3] 0.993 | [86] 1.02 | [4] 1 | [87] 0.982 | [6] 1.01 | [7] 1 | [8] 1.02 | [9] 1 | [10] 1.01 | [11] 0.977 | [12] 0.993

O=C1NC(c2cccc([N+](=O)[O-])c2)=CCN1c1ccccc1O
inactive: [84] 0.998 | [1] 0.994 | [2] 1.01 | [85] 1.01 | [3] 1 | [86] 1.02 | locus YJR075W, strain HOC1, stronger effect = lower value 1.01 | [4] 1 | [87] 1 | [5] 1.05 | [6] 1 | [7] 1.01 | [8] 0.995 | [9] 0.998 | [10] 1.01
